# Source: PubChem BioAssay (EPA / NIEHS)
# Activity calls are given as the source filed them. The calls were made as follows: active = hit-call score of the fitted dose curve at least 0.9, where 1 is the maximum; inactive = score below 0.9.
# Read-out: Plasminogen activator inhibitor-1 (PAI1), SERPINE1 (gene 5054)
# Assay: BSK_hDFCGF_PAI1: BioMAP Diversity Plus: hDFCGF Assay for Plasminogen activator inhibitor-1 (PAI1) Biomarker Activity (AID 2283066)
# Settings: primary human foreskin fibroblasts; actives raise or lower the signal
# Procedure, shortened: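 Human foreskin fibroblast primary cells, 24 h chemical exposure; PAI-1 measured by ELISA. Bidirectional fitting relative to DMSO; parallel cultures stained with SRB for total protein to flag overt cytotoxicity.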
SMILES,AC50,outcome
CCCCCCc1ccc(O)cc1O,30.7 µM (active),–
COc1ccc2sc(C(=O)Nc3nnn[nH]3)c(OC(C)C)c2c1,6.57 µM (active),–
CN(C)c1ccc(N=NS(=O)(=O)O)cc1,–,inactive
Nc1nc2ncc(CNc3ccc(C(=O)N[C@@H](CCC(=O)O)C(=O)O)cc3)nc2c(=O)[nH]1,–,inactive
CCn1nc(Cc2ccccc2)cc1C1CCN(C[C@H]2C[C@H](N(C)[C@@H](C(=O)O)C(C)C)C[C@@H]2c2cccc(F)c2)CC1,–,inactive
Cc1ccc(C)c(O)c1,–,inactive
C=CC(=C)CCC=C(C)C,–,inactive
O=C1OC(=O)C2C3C=CC(C3)C12 (stereo not given),–,inactive
CCOC(=O)COc1ccc2c(c1)CC(NCC(O)c1cccc(Cl)c1)CC2 (stereo not given),31.7 µM (active),–
CCOCCOCCOCCO,–,inactive
CCCC(=O)OCC,–,inactive
O=C(O)c1cc(N=Nc2ccc(S(=O)(=O)Nc3ccccn3)cc2)ccc1O,–,inactive
O=C(NS(=O)(=O)/C=C/c1ccccc1)c1ccc(F)cc1Cl,–,inactive
C[C@](N)(Cc1ccc(O)c(O)c1)C(=O)O,–,inactive
CCCCC(CC)COC(=O)CCCCCCCCC(=O)OCC(CC)CCCC (stereo not given),–,inactive
CCCCCCCCCCCCc1ccccc1,–,inactive
O=P(OC(CCl)CCl)(OC(CCl)CCl)OC(CCl)CCl,–,inactive
CNS(=O)(=O)c1cc(C(=O)N2CCC(CCN3C4CCC3CC(n3c(C)nc5ccccc53)C4)(c3cccc(F)c3)CC2)c(Cl)cc1F (stereo not given),20 µM (active),–
Oc1ccc2c(c1)-c1ccccc1C2,–,inactive
CC(C)CCCCCCOC(=O)c1ccc(C(=O)OCCCCCCC(C)C)c(C(=O)OCCCCCCC(C)C)c1,–,inactive
